# From the supplement of paper PMC12282887
# ± gives the standard deviation of the averaged measurements.
# How the values were obtained:
# Assay in all cases: promoter activity interaction Z-score (Lux/OD deviation from empty-vector control); higher = stronger promoter induction by the compound
# [1] = test system: E. coli BW25113 acrABp lux reporter
# Procedure, shortened: (§1)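 E. coli BW25113 luxCDABE reporter strains grew at 37°C in 40 µl LB Lennox in 384-well plates, with OD600 and luminescence read every 30 min for 12 h. After integration over 0–8 h for wild type or 1–9 h for deletion strains, wells under 10% of the median growth value were removed. Each score is the Z-transformed residual of growth-normalised luminescence fitted against a control.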
# [2] = test system: E. coli BW25113 marRABp lux reporter
# Procedure, shortened: as §1
# [3] = test system: E. coli BW25113 micFp lux reporter
# Procedure, shortened: as §1
# [4] = test system: E. coli BW25113 ompFp lux reporter
# Procedure, shortened: as §1
# [5] = test system: E. coli BW25113 robp lux reporter
# Procedure, shortened: as §1
# [6] = test system: E. coli BW25113 soxSp lux reporter
# Procedure, shortened: as §1
# [7] = test system: E. coli BW25113 tolCp lux reporter
# Procedure, shortened: as §1
# [8] = 0.62 µg/ml, genetic background: wild type
# [9] = 0.62 µg/ml, genetic background: ΔmarA
# [10] = 0.62 µg/ml, genetic background: Δrob
# [11] = 0.62 µg/ml, genetic background: ΔsoxS
# [12] = 1.2 µg/ml, genetic background: wild type
# [13] = 2.5 µg/ml, genetic background: wild type
# [14] = 0.45 µg/ml, genetic background: wild type
# [15] = 0.45 µg/ml, genetic background: ΔmarA
# [16] = 0.45 µg/ml, genetic background: Δrob
# [17] = 0.45 µg/ml, genetic background: ΔsoxS
# [18] = 0.89 µg/ml, genetic background: wild type
# [19] = 0.89 µg/ml, genetic background: ΔmarA
# [20] = 0.89 µg/ml, genetic background: Δrob
# [21] = 0.89 µg/ml, genetic background: ΔsoxS
# [22] = 1.8 µg/ml, genetic background: wild type
# [23] = 1.8 µg/ml, genetic background: ΔmarA
# [24] = 1.8 µg/ml, genetic background: Δrob
# [25] = 1.8 µg/ml, genetic background: ΔsoxS
# [26] = 3.6 µg/ml, genetic background: wild type
# [27] = 3.6 µg/ml, genetic background: ΔmarA
# [28] = 3.6 µg/ml, genetic background: ΔsoxS
# [29] = 3.6 µg/ml, genetic background: Δrob
structure (smiles),measurement,setting,value
CC(=O)C(NC(=O)C(C)C(O)C(C)NC(=O)C(NC(=O)c1nc(C(CC(N)=O)NCC(N)C(N)=O)nc(N)c1C)C(O[C@@H]1O[C@@H](CO)[C@@H](O)[C@H](O)[C@]1(C)O[C@@H]1OC(CO)[C@H](O)[C@](O)(C(N)=O)[C@H]1O)c1cnc[nH]1)C(=O)NCCC1=NC(c2nc(C(N)=O)cs2)CS1 (some centres not stated) [Phleomycin],promoter activity interaction Z-score,[1]; [8],1.07 ± 0.23
same,promoter activity interaction Z-score,[1]; [9],-0.273 ± 0.32
same,promoter activity interaction Z-score,[1]; [10],1.04
same,promoter activity interaction Z-score,[1]; [11],0.298 ± 1.3
same,promoter activity interaction Z-score,[1]; [12],2.12
same,promoter activity interaction Z-score,[2]; [8],1.05 ± 0.22
same,promoter activity interaction Z-score,[2]; [9],2.57
same,promoter activity interaction Z-score,[2]; [10],1.98
same,promoter activity interaction Z-score,[2]; [11],1.57
same,promoter activity interaction Z-score,[2]; [12],2.71 ± 0.25
same,promoter activity interaction Z-score,[3]; [8],-0.476 ± 0.019
same,promoter activity interaction Z-score,[3]; [9],-0.254 ± 0.023
same,promoter activity interaction Z-score,[3]; [10],-0.0516 ± 0.18
same,promoter activity interaction Z-score,[3]; [11],-0.651 ± 0.16
same,promoter activity interaction Z-score,[3]; [12],-1.14 ± 0.14
same,promoter activity interaction Z-score,[3]; [13],-0.981 ± 0.31
same,promoter activity interaction Z-score,[4]; [8],1.83 ± 0.41
same,promoter activity interaction Z-score,[4]; [9],0.799 ± 2
same,promoter activity interaction Z-score,[4]; [10],-0.998
same,promoter activity interaction Z-score,[4]; [11],1.46 ± 2.8
same,promoter activity interaction Z-score,[4]; [12],-0.554
same,promoter activity interaction Z-score,[5]; [8],-0.5306 ± 0.0049
same,promoter activity interaction Z-score,[5]; [9],-0.313 ± 0.067
same,promoter activity interaction Z-score,[5]; [10],-1.12
same,promoter activity interaction Z-score,[5]; [11],-0.519 ± 0.41
same,promoter activity interaction Z-score,[5]; [12],-0.94 ± 0.28
same,promoter activity interaction Z-score,[6]; [8],0.286 ± 0.032
same,promoter activity interaction Z-score,[6]; [9],-0.0997 ± 0.0027
same,promoter activity interaction Z-score,[6]; [10],-0.106 ± 0.024
same,promoter activity interaction Z-score,[6]; [11],3.11 ± 2.5
same,promoter activity interaction Z-score,[6]; [12],-0.481 ± 0.012
same,promoter activity interaction Z-score,[6]; [13],-0.666 ± 0.31
same,promoter activity interaction Z-score,[7]; [8],-0.425 ± 0.84
same,promoter activity interaction Z-score,[7]; [9],-0.832 ± 0.55
same,promoter activity interaction Z-score,[7]; [10],-0.362 ± 0.33
same,promoter activity interaction Z-score,[7]; [11],0.481 ± 0.63
same,promoter activity interaction Z-score,[7]; [12],-0.433 ± 0.62
same,promoter activity interaction Z-score,[7]; [13],-1.33 ± 1.2
O=C1CN(/N=C/c2ccc([N+](=O)[O-])o2)C(=O)N1 [Nitrofurantoin],promoter activity interaction Z-score,[1]; [14],0.0114 ± 0.17
same,promoter activity interaction Z-score,[1]; [15],0.119 ± 1.2
same,promoter activity interaction Z-score,[1]; [16],0.336 ± 0.34
same,promoter activity interaction Z-score,[1]; [17],0.0185 ± 0.49
same,promoter activity interaction Z-score,[1]; [18],-0.124 ± 0.043
same,promoter activity interaction Z-score,[1]; [19],0.483 ± 1.2
same,promoter activity interaction Z-score,[1]; [20],0.267 ± 0.28
same,promoter activity interaction Z-score,[1]; [21],-0.258 ± 0.11
same,promoter activity interaction Z-score,[1]; [22],0.24 ± 0.28
same,promoter activity interaction Z-score,[1]; [23],-0.0961 ± 0.62
same,promoter activity interaction Z-score,[1]; [24],0.562 ± 0.54
same,promoter activity interaction Z-score,[1]; [25],0.221 ± 0.13
same,promoter activity interaction Z-score,[1]; [26],5.63 ± 1.8
same,promoter activity interaction Z-score,[1]; [27],1.31 ± 1.1
same,promoter activity interaction Z-score,[1]; [28],1.31
same,promoter activity interaction Z-score,[3]; [14],-0.201 ± 0.35
same,promoter activity interaction Z-score,[3]; [15],-0.0627 ± 0.036
same,promoter activity interaction Z-score,[3]; [16],-0.0214 ± 0.074
same,promoter activity interaction Z-score,[3]; [17],0.0613 ± 0.061
same,promoter activity interaction Z-score,[3]; [18],-0.0281 ± 0.071
same,promoter activity interaction Z-score,[3]; [19],0.0181 ± 0.016
same,promoter activity interaction Z-score,[3]; [20],0.0629 ± 0.06
same,promoter activity interaction Z-score,[3]; [21],-0.168 ± 0.14
same,promoter activity interaction Z-score,[3]; [22],-0.0112 ± 0.03
same,promoter activity interaction Z-score,[3]; [23],-0.163 ± 0.13
same,promoter activity interaction Z-score,[3]; [24],0.113 ± 0.19
same,promoter activity interaction Z-score,[3]; [25],0.261 ± 0.17
same,promoter activity interaction Z-score,[3]; [26],-0.0667 ± 0.48
same,promoter activity interaction Z-score,[3]; [27],-0.232 ± 0.11
same,promoter activity interaction Z-score,[3]; [29],1.15 ± 0.47
same,promoter activity interaction Z-score,[3]; [28],0.96
same,promoter activity interaction Z-score,[4]; [14],-0.15 ± 0.13
same,promoter activity interaction Z-score,[4]; [15],-0.453 ± 0.32
same,promoter activity interaction Z-score,[4]; [16],-0.0497 ± 0.041
same,promoter activity interaction Z-score,[4]; [17],0.0722 ± 0.049
same,promoter activity interaction Z-score,[4]; [18],-0.0847 ± 0.24
same,promoter activity interaction Z-score,[4]; [19],-0.089 ± 0.056
same,promoter activity interaction Z-score,[4]; [20],-0.35 ± 0.18
same,promoter activity interaction Z-score,[4]; [21],-0.556 ± 0.079
same,promoter activity interaction Z-score,[4]; [22],-0.226 ± 0.099
same,promoter activity interaction Z-score,[4]; [23],-0.21 ± 0.076
same,promoter activity interaction Z-score,[4]; [24],0.603 ± 0.17
same,promoter activity interaction Z-score,[4]; [25],0.0583 ± 0.32
same,promoter activity interaction Z-score,[4]; [26],-2.5
same,promoter activity interaction Z-score,[4]; [27],1.3 ± 0.68
same,promoter activity interaction Z-score,[4]; [29],3.89
same,promoter activity interaction Z-score,[4]; [28],-0.534
same,promoter activity interaction Z-score,[5]; [14],0.114 ± 0.034
same,promoter activity interaction Z-score,[5]; [15],0.455 ± 0.074
same,promoter activity interaction Z-score,[5]; [16],0.575 ± 0.24
same,promoter activity interaction Z-score,[5]; [17],0.737 ± 0.98
same,promoter activity interaction Z-score,[5]; [18],0.053 ± 0.093
same,promoter activity interaction Z-score,[5]; [19],1.12 ± 0.13
same,promoter activity interaction Z-score,[5]; [20],-0.308 ± 0.14
same,promoter activity interaction Z-score,[5]; [21],0.326 ± 0.87
same,promoter activity interaction Z-score,[5]; [22],-0.109 ± 0.28
same,promoter activity interaction Z-score,[5]; [23],-0.423 ± 0.23
same,promoter activity interaction Z-score,[5]; [24],-0.197 ± 0.6
same,promoter activity interaction Z-score,[5]; [25],0.0845 ± 0.42
same,promoter activity interaction Z-score,[5]; [26],-0.125 ± 0.22
same,promoter activity interaction Z-score,[5]; [27],-0.424 ± 0.58
same,promoter activity interaction Z-score,[5]; [28],0.453 ± 1.5
same,promoter activity interaction Z-score,[6]; [14],0.0106 ± 0.12
same,promoter activity interaction Z-score,[6]; [15],-0.137 ± 0.086
same,promoter activity interaction Z-score,[6]; [16],-0.0668 ± 0.14
same,promoter activity interaction Z-score,[6]; [17],0.0402 ± 0.15
same,promoter activity interaction Z-score,[6]; [18],0.102 ± 0.0085
same,promoter activity interaction Z-score,[6]; [19],0.0915 ± 0.093
same,promoter activity interaction Z-score,[6]; [20],0.0454 ± 0.22
same,promoter activity interaction Z-score,[6]; [21],0.0812 ± 0.0067
same,promoter activity interaction Z-score,[6]; [22],0.0189 ± 0.12
same,promoter activity interaction Z-score,[6]; [23],-0.113 ± 0.12
same,promoter activity interaction Z-score,[6]; [24],-0.00251 ± 0.13
same,promoter activity interaction Z-score,[6]; [25],0.294 ± 0.093
same,promoter activity interaction Z-score,[6]; [26],0.367 ± 0.26
same,promoter activity interaction Z-score,[6]; [27],0.0789 ± 0.17
same,promoter activity interaction Z-score,[6]; [29],-0.00598 ± 0.3
same,promoter activity interaction Z-score,[6]; [28],0.987 ± 0.11
same,promoter activity interaction Z-score,[7]; [14],-0.752 ± 0.08
same,promoter activity interaction Z-score,[7]; [15],-0.242 ± 1.3
same,promoter activity interaction Z-score,[7]; [16],-0.5 ± 0.78
same,promoter activity interaction Z-score,[7]; [17],-0.5485 ± 0.0052
same,promoter activity interaction Z-score,[7]; [18],0.445 ± 0.35
same,promoter activity interaction Z-score,[7]; [19],0.287 ± 1.1
same,promoter activity interaction Z-score,[7]; [20],-0.164 ± 0.15
same,promoter activity interaction Z-score,[7]; [21],-0.317 ± 0.33
same,promoter activity interaction Z-score,[7]; [22],-0.711 ± 0.13
same,promoter activity interaction Z-score,[7]; [23],-0.75 ± 0.79
same,promoter activity interaction Z-score,[7]; [24],0.238 ± 0.13
same,promoter activity interaction Z-score,[7]; [25],0.385 ± 1.6
same,promoter activity interaction Z-score,[7]; [26],1.24 ± 0.17
same,promoter activity interaction Z-score,[7]; [27],-1.22 ± 0.056
same,promoter activity interaction Z-score,[7]; [29],0.356 ± 0.69
same,promoter activity interaction Z-score,[7]; [28],0.0431 ± 0.49
